The panel holds about 83,000 compounds, 20% with a hit somewhere; the sample as a whole holds those more often.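 Plates (96-well) were seeded with cells, treated with compound at one concentration, and incubated for 48 hours before percent growth was determined.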 A number with no mark means an inactive call. Calls of active or inactive are those of the source. How the source made its calls: active means growth percent below 10; inactive means the rest.
Experiments:
Experiment in all cases: NCI-60 one-dose screen, 48 h (100 = growth as untreated, 0 = no growth, -100 = all killed)
Settings in all cases: 10 µM
HCT-15 colon = system: HCT-15 colon
HT29 colon = system: HT29 colon
SNB-75 CNS = system: SNB-75 CNS
SNB-19 CNS = system: SNB-19 CNS
U251 CNS = system: U251 CNS
PC-3 prostate = system: PC-3 prostate
SK-MEL-5 melanoma = system: SK-MEL-5 melanoma
UACC-62 melanoma = system: UACC-62 melanoma
LOX IMVI melanoma = system: LOX IMVI melanoma
SK-MEL-28 melanoma = system: SK-MEL-28 melanoma

| Compound | growth (HCT-15 colon) | growth (HT29 colon) | growth (SNB-75 CNS) | growth (SNB-19 CNS) | growth (U251 CNS) | growth (PC-3 prostate) | growth (SK-MEL-5 melanoma) | growth (UACC-62 melanoma) | growth (LOX IMVI melanoma) | growth (SK-MEL-28 melanoma) |
| --- | --- | --- | --- | --- | --- | --- | --- | --- | --- | --- |
| CCCCCc1ccc(S(=O)(=O)Nc2cc(-c3csc(N(C)C(C)=O)n3)ccc2N2CCN(C)CC2)cc1 | 1.4% (active) | 15.2% | 40% | 41% | 19.6% | 37% | -6.97% (active) | -62.2% (active) | -71.1% (active) | 11.8% |
| O=C(Nc1ccc(OCC(=O)c2ccccc2)cc1)Nc1ccc(Cl)c(C(F)(F)F)c1 | 17.8% | 29.3% | 3.5% (active) | 15.7% | 25.8% | 6.92% (active) | -61.2% (active) | -21.3% (active) | -24.4% (active) | 4.82% (active) |
| Nc1nc(Nc2ccc(Cl)cc2)nn1Cc1cccc(Br)c1 | 29.9% | 54.1% | 69.9% | 57.2% | 58.6% | 22.9% | 47.4% | 29.9% | 13.7% | 44.8% |
| O=C(NC(=S)N1CCN(c2ncnc3c2cnn3-c2ccccc2)CC1)c1ccc(Cl)cc1 | 52.3% | 79.1% | 2.35% (active) | 28.2% | 38.3% | 47.3% | 76.3% | 68.9% | 14.3% | 82.5% |
| CONC[C@]1(C)C=C2C(=O)[C@](C)(O)C3(CC3)C(C)=C2[C@H]1O | -24.4% (active) | -12% (active) | -80.9% (active) | -10.7% (active) | 3.39% (active) | 3.46% (active) | -37.4% (active) | -90% (active) | -67.3% (active) | -73.2% (active) |
| O=C1NC(=NC23CC4CC(CC(C4)C2)C3)N/C1=C\c1ccc2ncsc2c1 | -3.34% (active) | 13.6% | -44.1% (active) | 6.09% (active) | 10.2% | 11.4% | 2.01% (active) | 7.15% (active) | 2.05% (active) | 0.351% (active) |
| CC(=O)NCC1=C(C)C=C2C(=O)[C@](C)(O)C3(CC3)C(C)=C21 | -20% (active) | -20.4% (active) | -74.5% (active) | -49.8% (active) | -13.2% (active) | 2.77% (active) | -84.7% (active) | -91% (active) | -49.3% (active) | -93.3% (active) |
| COc1ccc(C=CC(=O)c2ccc(-n3c(C)nc4c(cnn4-c4ccccc4)c3=O)cc2)cc1 | 53.5% | 71.5% | 98.1% | 81.8% | 74.1% | 65.1% | 27.7% | 50% | 43.9% | 90.4% |
| Cc1ccc(CSc2nc(-c3ccc(F)cc3)c(C#N)c(=O)[nH]2)cc1 | 84.2% | 89.3% | 115% | 109% | 96.6% | 95.5% | 94.5% | 93.8% | 95.6% | 111% |
| Cc1ccc(NC(=O)c2ccc(-n3c(=O)[nH]c4ccccc4c3=O)cc2)cc1 | 88.7% | 104% | 50.5% | 68.4% | 91.9% | 96.1% | 90.9% | 82.4% | 85.1% | 102% |
| C=CC(=O)Nc1nc(-c2cccc(NS(=O)(=O)c3cccc4c(N(C)C)cccc34)c2)cs1 | -76.8% (active) | -56.3% (active) | 5.83% (active) | 15.6% | -59% (active) | -26% (active) | -87.7% (active) | -86.8% (active) | -95.2% (active) | -93.6% (active) |
| COc1ccc2[nH]c(=O)c(CSc3cccc(N)c3)cc2c1 | 48.2% | 75.4% | 82.7% | 70.4% | 70.1% | 69.2% | 6.41% (active) | 16.5% | 16.1% | 69.6% |
| Cc1ccc(-c2cc(C(=O)N=Nc3c(O)[nH]c4ccccc34)c3ccccc3n2)cc1 | 7.91% (active) | 37.9% | 85.7% | 58% | 27.2% | 48.5% | 36.9% | 61.6% | -40.4% (active) | 59.4% |
| COc1cc2c(cc1OC)CN(CCCCOc1cc(O)c3c(=O)cc(-c4ccccc4)oc3c1)CC2 | 21.4% | -6.93% (active) | 98.9% | 78.3% | 49.8% | 63.1% | 17.1% | 40.4% | -66.1% (active) | -8.78% (active) |
| COc1ccc(/C(CSc2nnc(-c3c[nH]c4ccccc34)n2-c2ccccc2)=N/O)cc1 | 15.3% | 32% | 63.3% | 40.3% | 39.4% | 23.1% | -10.2% (active) | 31.4% | -78.2% (active) | 37.4% |
| CC(C)Sc1nc(NC2CC2)c(C#N)c(-c2ccccc2)n1 | 101% | 87.3% | 81.3% | 25.7% | 50.6% | 83% | 93.1% | 87.1% | 80.2% | 110% |
| COc1cc(NC(=O)CSc2nnc(-c3ccc4nc(-c5ccc(Cl)cc5)[nH]c4c3)o2)cc(OC)c1OC | 43.3% | 61.7% | 93.7% | 86% | 77% | 46.9% | 50.5% | 37.8% | 51.9% | 70.5% |
| C=C[C@H]1[C@H](O[C@@H]2OC(CO)[C@@H](O)[C@H](O)C2OC(=O)c2c(O)cc(O)cc2-c2cccc(O)c2)OC=C2C(=O)OCC[C@H]21 (stereo not given in full) | 93.7% | 108% | 93.2% | 97.2% | 104% | 103% | 100% | 98% | 99.3% | 102% |
| CN(C)c1ccc(/C=C/C(=O)c2ccc(NC(=O)CN3C(=O)NC(C)(c4ccccc4)C3=O)cc2)cc1 (stereo not given) | 26.9% | 19.5% | 80.6% | 70.5% | 46% | 43.3% | 23.2% | 46.6% | 41.4% | 70.7% |
| COc1ccc2[nH]cc(/C=N/Nc3cccc(Cl)n3)c2c1 | 29.6% | 60.6% | 61.8% | 61% | 57.5% | 35% | 64% | 61.8% | 28.8% | 96.4% |
| O=C(CNc1nc(-c2ccccc2)cs1)Nc1ccc(Cl)cc1[N+](=O)[O-] | -78.5% (active) | -14.8% (active) | -19.2% (active) | 5.15% (active) | -52.1% (active) | 10.5% | -100% (active) | -70.5% (active) | -97.2% (active) | -69.4% (active) |
| CC1=C(C(=O)OC(C)C)C(c2ccc(O)cc2)NC(=S)N1 (stereo not given) | 102% | 108% | 217% | 101% | 102% | 94.7% | 106% | 93.4% | 94.4% | 109% |
| CC(=O)Nc1ccc(-c2cn(-c3cccc(C(=O)Nc4cc(C(F)(F)F)cc(C(F)(F)F)c4)c3)nn2)cn1 | -40.5% (active) | -37.4% (active) | -6.74% (active) | -42.4% (active) | -66.2% (active) | -59.5% (active) | -38.9% (active) | -46.2% (active) | -100% (active) | -46.4% (active) |
| CO[C@@H]1CSS[C@H]1Cn1nc(-c2ccc(Oc3ccccc3)cc2)c2c(N)ncnc21 | 66.9% | 51.1% | 113% | 71.8% | 60% | 51.7% | 25.7% | -11.1% (active) | 53.7% | -0.701% (active) |
| CC(=O)c1ccc(Nc2nc(SCCC(C)C)nc(-c3ccc(F)cc3)c2C#N)cc1 | 63.8% | 47.9% | 52.3% | 20.4% | 2.09% (active) | 80.2% | 93.8% | 89.8% | 5.44% (active) | 83.5% |
| CCCn1c(=O)c2[nH]c(-c3ccc(OCc4nc5ccccc5[nH]4)cc3)nc2n(CCC)c1=O | 63.2% | 61.2% | 34.9% | 37.1% | 2.91% (active) | 77.3% | 44.6% | 35.5% | -2.38% (active) | 102% |

Reference: PubChem BioAssay (NCI)
